# Source: the supplement of paper PMC10849652
# The full data set covers some 7,900 targets. This sample favours those with a hit. About 0.6% of all pairs of compound and target were hits. A number with no mark means an inactive call.
# Key:
# Test in all cases: log2 fold change, soluble protein after heating vs DMSO (PISA); higher = thermal stabilisation; K562 cells, 10 uM, 30 min; active = over 0.2 and 3.5 SD of the protein, either way, in both replicates (recomputed)
# erlotinib = compound: C#Cc1cccc(Nc2ncnc3cc(OCCOC)c(OCCOC)cc23)c1 [erlotinib]
# Method in brief: (§1)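 Soluble protein was defined as the supernatant after 21,000xg for 90 min. It came from K562 cells at 2×10^6 cells/mL given 10 μM compound for 30 min, heated in aliquots for 3 min across 48°C-58°C, pooled, and extracted in PBS with 0.5% NP-40 at 4°C, and was quantified by TMTpro 16plex LC-MS/MS with equalised channel sums. Thermal stability against control samples, from duplicates, is reported as log2 fold change.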
# [1] = compound: C/C(=N\NC(=O)C1=CC(=CC=C1)S(=O)(=O)N2CCOCC2)/C3=C(C=CC(=C3)Cl)O
# Method in brief: as §1
# [2] = compound: C1=CC(=C(C=C1Cl)C2=NC3=NC=CN=C3C(=N2)NC4=CC=NC=C4)F
# Method in brief: as §1
# [3] = compound: C1=CC(=CC=C1C2=NC3=C(N2)C=C(C=C3)C(=O)N)OC4=CC=C(C=C4)Cl
# Method in brief: as §1
# [4] = compound: C1=CC2=C(C=CC(=C2)/C=C\3/C(=O)NC(=NCC4=CC=CS4)S3)N=C1
# Method in brief: as §1
# [5] = compound: C1=CC2=NC=CN=C2C=C1/C=C/3\C(=O)NC(=O)S3
# Method in brief: as §1
# [6] = compound: C1=CC=C(C=C1)C2=NC(=C(N2)C3=CC=NC=C3)C4=CC(=C(C=C4)Cl)O
# Method in brief: as §1
# [7] = compound: C1=CC=C2C(=C1)C3=NNC4=CC=CC(=C43)C2=O
# Method in brief: as §1
# [8] = compound: C1CCN(C1)C(=O)NC2=CC=CC(=C2)NC3=NC=C(C(=N3)NCCC4=CN=CN4)Br
# Method in brief: as §1
# [9] = compound: C1CN(CCC1(CC2=CC=C(C=C2)Cl)N)C3=NC=NC4=C3C=CN4
# Method in brief: as §1
# IRAK-1-4 Inhibitor I = compound: C1COCCN1CCN2C3=CC=CC=C3N=C2NC(=O)C4=CC(=CC=C4)[N+](=O)[O-] [IRAK-1-4 Inhibitor I]
# Method in brief: as §1
# ibrutinib = compound: C=CC(=O)N1CCC[C@@H](n2nc(-c3ccc(Oc4ccccc4)cc3)c3c(N)ncnc32)C1 [ibrutinib]
# Method in brief: as §1
# [10] = compound: CC(=O)c1cnc2ccc(-c3cc(Cl)c(O)c(Cl)c3)nc2c1N[C@H]1CC[C@H](CN(C)C)CC1
# Method in brief: as §1
# ralimetinib = compound: CC(C)(C)Cn1c(N)nc2ccc(-c3[nH]c(C(C)(C)C)nc3-c3ccc(F)cc3)nc21 [ralimetinib]
# Method in brief: as §1
# [11] = compound: CC(C)(O)CC(=O)NCCn1ccc2ncnc(Nc3ccc(Oc4cccc(C(F)(F)F)c4)c(Cl)c3)c21
# Method in brief: as §1
# [12] = compound: CC(C)C1=C2N=C(C=C(N2N=C1)NCC3=CC=CC=C3)NCCCCCCN
# Method in brief: as §1
# [13] = compound: CC(C)C[C@@H](C=O)NC(=O)[C@H](CC(C)C)NC(=O)[C@H](CC(C)C)NC(=O)OCc1ccccc1
# Method in brief: as §1
# pinometostat = compound: CC(C)N(C[C@H]1O[C@@H](n2cnc3c(N)ncnc32)[C@H](O)[C@@H]1O)[C@H]1C[C@@H](CCc2nc3cc(C(C)(C)C)ccc3[nH]2)C1 [pinometostat]
# Method in brief: as §1
# [14] = compound: CC1=C(C(CC(=O)N1)C2=CC=C(C=C2)C(F)(F)F)C(=O)NC3=C(C=C4C(=C3)C=NN4)F
# Method in brief: as §1
# [15] = compound: CC1=C(C2=C(C=C1)C(=O)C3=CC=CC=C3N2CCCN)C
# Method in brief: as §1
# Sequence of UniProt Q99798 (Q99798 whole entry, looked up): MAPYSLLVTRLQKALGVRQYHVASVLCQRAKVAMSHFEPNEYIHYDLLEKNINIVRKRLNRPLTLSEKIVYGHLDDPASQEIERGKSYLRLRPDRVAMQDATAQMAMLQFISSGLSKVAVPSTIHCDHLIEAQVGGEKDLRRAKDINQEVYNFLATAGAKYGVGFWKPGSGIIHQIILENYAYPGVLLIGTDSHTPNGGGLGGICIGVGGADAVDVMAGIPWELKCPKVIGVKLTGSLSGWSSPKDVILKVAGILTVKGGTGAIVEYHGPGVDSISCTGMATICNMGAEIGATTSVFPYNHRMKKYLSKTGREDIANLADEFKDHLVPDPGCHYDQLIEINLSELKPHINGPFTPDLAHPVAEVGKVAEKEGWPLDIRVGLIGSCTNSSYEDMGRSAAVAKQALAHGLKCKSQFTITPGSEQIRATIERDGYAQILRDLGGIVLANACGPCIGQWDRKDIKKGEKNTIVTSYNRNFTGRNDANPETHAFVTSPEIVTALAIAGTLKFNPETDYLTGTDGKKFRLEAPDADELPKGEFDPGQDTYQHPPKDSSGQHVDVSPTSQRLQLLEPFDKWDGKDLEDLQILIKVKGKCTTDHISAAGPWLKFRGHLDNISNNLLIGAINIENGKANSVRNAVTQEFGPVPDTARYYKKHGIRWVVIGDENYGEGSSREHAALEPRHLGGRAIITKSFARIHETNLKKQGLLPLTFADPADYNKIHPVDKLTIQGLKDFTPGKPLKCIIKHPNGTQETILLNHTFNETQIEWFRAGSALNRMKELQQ
# Sequence of UniProt Q9NSY1 (Q9NSY1 whole entry, looked up): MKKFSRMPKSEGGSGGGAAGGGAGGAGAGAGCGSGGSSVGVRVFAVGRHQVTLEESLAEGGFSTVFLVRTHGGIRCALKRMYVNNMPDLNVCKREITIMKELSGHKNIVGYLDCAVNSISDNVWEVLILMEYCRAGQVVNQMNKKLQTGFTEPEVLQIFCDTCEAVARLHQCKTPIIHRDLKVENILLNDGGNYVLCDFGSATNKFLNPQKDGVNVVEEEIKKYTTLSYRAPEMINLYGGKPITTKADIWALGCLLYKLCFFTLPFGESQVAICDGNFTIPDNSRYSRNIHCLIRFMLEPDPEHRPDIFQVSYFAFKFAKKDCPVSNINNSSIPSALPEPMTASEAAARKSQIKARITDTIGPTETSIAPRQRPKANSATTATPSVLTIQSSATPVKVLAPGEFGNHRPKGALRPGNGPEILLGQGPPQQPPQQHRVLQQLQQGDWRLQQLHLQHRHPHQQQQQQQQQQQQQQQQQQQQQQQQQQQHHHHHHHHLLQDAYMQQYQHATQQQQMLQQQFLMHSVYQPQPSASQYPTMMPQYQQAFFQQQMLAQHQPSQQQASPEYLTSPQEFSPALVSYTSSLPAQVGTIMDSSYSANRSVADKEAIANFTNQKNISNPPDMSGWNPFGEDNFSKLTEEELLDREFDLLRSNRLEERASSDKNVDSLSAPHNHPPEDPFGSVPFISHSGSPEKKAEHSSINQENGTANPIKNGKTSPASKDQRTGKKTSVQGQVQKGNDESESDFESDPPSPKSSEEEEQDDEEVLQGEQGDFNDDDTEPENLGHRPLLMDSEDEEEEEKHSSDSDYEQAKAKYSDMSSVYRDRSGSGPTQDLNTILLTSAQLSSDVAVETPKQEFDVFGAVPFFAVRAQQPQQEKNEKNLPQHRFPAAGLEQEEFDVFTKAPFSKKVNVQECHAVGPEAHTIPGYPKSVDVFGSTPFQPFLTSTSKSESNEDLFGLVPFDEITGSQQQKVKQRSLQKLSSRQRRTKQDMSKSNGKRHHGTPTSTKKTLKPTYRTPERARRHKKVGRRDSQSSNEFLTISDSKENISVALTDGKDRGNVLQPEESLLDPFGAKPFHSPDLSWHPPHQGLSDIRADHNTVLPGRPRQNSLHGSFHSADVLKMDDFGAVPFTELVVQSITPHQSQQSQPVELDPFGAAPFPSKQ
# Sequence of UniProt Q9Y6E2 (Q9Y6E2 whole entry, looked up): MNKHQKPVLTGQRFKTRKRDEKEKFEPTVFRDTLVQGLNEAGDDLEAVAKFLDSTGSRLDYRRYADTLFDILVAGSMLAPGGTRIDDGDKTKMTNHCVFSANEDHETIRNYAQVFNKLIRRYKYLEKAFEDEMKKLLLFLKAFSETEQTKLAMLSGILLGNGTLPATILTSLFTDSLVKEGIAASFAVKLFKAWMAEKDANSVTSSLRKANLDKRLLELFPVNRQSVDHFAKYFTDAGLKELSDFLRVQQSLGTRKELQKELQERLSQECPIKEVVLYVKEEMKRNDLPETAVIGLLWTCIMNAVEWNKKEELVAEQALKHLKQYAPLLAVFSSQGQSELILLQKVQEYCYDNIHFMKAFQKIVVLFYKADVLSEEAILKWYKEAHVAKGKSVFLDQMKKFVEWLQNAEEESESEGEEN
# Sequence of UniProt P49189 (P49189 whole entry, looked up): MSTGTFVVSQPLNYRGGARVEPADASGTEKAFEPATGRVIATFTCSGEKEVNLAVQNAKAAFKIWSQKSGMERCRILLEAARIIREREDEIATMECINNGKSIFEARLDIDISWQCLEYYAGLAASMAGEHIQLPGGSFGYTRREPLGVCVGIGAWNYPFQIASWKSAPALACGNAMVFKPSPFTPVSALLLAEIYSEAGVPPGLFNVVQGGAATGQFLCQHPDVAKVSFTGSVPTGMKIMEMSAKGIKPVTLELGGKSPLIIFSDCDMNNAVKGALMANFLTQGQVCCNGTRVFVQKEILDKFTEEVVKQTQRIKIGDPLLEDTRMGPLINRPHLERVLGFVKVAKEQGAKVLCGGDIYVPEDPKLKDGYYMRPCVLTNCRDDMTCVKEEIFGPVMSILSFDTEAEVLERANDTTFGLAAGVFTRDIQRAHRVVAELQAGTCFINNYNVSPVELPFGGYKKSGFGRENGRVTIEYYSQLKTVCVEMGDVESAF
# Sequence of UniProt P54886 (P54886 whole entry, looked up): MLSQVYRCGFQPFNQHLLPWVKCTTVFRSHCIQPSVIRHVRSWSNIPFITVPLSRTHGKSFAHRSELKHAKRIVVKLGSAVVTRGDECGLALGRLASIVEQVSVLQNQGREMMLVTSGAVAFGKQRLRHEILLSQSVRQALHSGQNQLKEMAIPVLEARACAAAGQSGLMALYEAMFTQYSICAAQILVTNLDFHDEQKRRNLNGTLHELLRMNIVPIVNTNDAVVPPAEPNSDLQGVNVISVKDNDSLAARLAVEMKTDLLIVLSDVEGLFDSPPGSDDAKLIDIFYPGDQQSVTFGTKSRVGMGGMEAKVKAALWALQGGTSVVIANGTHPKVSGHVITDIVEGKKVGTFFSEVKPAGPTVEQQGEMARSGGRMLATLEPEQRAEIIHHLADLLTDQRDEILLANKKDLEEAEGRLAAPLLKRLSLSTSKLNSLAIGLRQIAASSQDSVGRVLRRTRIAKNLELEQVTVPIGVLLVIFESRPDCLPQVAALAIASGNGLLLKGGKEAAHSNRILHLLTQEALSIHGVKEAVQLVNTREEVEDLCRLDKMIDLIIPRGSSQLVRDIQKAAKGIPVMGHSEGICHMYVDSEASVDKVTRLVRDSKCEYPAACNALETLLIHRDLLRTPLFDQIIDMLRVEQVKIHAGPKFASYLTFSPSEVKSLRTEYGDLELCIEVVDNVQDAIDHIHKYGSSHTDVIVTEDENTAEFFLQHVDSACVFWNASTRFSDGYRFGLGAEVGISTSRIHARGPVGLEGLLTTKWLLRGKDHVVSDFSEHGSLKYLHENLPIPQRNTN
# Sequence of UniProt Q16864 (Q16864 whole entry, looked up): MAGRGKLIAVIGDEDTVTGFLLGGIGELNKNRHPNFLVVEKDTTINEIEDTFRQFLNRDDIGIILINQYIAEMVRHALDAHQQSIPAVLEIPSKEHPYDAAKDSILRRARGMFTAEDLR
# Sequence of UniProt Q8N6D5 (Q8N6D5 whole entry, looked up): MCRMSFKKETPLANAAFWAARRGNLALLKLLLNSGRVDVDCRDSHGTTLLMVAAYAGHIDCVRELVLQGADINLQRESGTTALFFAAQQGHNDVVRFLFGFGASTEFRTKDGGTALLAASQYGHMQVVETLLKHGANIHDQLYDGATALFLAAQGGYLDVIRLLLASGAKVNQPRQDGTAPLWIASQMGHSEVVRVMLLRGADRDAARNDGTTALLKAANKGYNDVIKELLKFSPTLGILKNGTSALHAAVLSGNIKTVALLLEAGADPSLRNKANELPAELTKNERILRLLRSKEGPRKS
# Sequence of UniProt Q9UI12 (Q9UI12 whole entry, looked up): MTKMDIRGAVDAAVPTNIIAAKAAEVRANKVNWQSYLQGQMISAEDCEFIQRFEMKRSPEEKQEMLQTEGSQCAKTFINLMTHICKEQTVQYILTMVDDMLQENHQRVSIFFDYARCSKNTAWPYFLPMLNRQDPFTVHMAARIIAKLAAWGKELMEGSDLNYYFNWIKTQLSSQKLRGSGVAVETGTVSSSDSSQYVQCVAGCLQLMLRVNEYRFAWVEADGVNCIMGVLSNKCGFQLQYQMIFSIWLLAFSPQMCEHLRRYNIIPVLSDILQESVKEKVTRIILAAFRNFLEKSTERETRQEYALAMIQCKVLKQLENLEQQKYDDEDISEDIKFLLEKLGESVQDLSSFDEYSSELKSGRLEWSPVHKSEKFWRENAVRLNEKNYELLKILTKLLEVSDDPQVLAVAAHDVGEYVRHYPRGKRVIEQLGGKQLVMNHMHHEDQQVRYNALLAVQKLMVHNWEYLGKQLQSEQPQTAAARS
# Sequence of UniProt Q9UII2 (Q9UII2 whole entry, looked up): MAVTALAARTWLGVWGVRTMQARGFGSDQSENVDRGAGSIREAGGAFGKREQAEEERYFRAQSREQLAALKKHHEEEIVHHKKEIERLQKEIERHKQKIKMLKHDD
Target,log2 fold change (erlotinib),log2 fold change [1],log2 fold change [2],log2 fold change [3],log2 fold change [4],log2 fold change [5],log2 fold change [6],log2 fold change [7],log2 fold change [8],log2 fold change [9],log2 fold change (IRAK-1-4 Inhibitor I),log2 fold change (ibrutinib),log2 fold change [10],log2 fold change (ralimetinib),log2 fold change [11],log2 fold change [12],log2 fold change [13],log2 fold change (pinometostat),log2 fold change [14],log2 fold change [15]
ATP6V1H (UniProt Q9UI12),-0.055,0.015,0.034,0.035,-0.008,0.045,-0.131,0.024,-0.051,-0.097,-0.011,-0.033,-0.065,0.007,-0.014,-0.241 (active),0.043,-0.002,-0.006,0.028
ALDH9A1 isoform 3 (UniProt P49189),-0.025,0.016,0.043,0.027,-0.004,0.003,0.037,-0.007,-0.018,0.051,0.059,0.025,0.003,-0.047,-0.004,0.019,-0.022,-0.013,0.028,-0.003
ANKRD29 (UniProt Q8N6D5),0.243,-0.445 (active),0.083,-0.021,0.223,-0.015,-0.046,0.098,-0.025,0.096,-0.001,-0.18,0.026,-0.057,-0.15,0.007,-0.153,-0.012,0.009,0.024
APLP2 (UniProt Q06481),0.003,0.009,-0.023,-0.034,0.023,0.004,0.044,-0.03,-0.047,-0.002,-0.073,-0.005,-0.004,0.086,0.133,0.167,0.062,0,-0.017,-0.225
ATP6V1F isoform 2 (UniProt Q16864),-0.049,-0.017,0.232,0.077,0.04,0.189,-0.017,-0.024,-0.066,-0.222,0.053,-0.003,-0.189,-0.054,-0.132,-0.024,-0.059,-0.009,0.039,0.253
ACO2 (UniProt Q99798),0.049,0.008,0.105,-0.014,0.077,-0.244 (active),0.036,0.009,0.018,0.015,0.023,0.025,-0.016,-0.019,-0.068,-0.058,-0.022,-0.033,-0.049,0.076
ATAD3B (UniProt Q5T9A4),-0.027,-0.018,-0.128,-0.006,-0.005,-0.002,-0.06,0.066,0.01,-0.091,-0.05,0.045,-0.01,0.122,-0.011,-0.472 (active),0.066,0.276,0.077,0.024
ALDH18A1 (UniProt P54886),0.016,0.092,0.089,-0.084,-0.007,-0.204,-0.093,-0.091,-0.015,-0.057,0,-0.098,0,-0.057,-0.497 (active),-0.269,0,-0.053,-0.059,0.184
ATP5IF1 (UniProt Q9UII2),0.001,-0.122,0.032,-0.005,-0.104,0.007,-0.051,0.153,0.053,0.032,0.121,0.012,0.018,-0.1,0.099,0.056,-0.048,-0.06,0.009,-0.006
BMP2K (UniProt Q9NSY1),0.079,-0.16,-0.016,-0.024,0.178,-0.042,-0.012,0.388 (active),0.353,-0.061,0.003,0.071,0.559 (active),0.058,-0.028,-0.027,0.085,-0.008,0.023,-0.009
BZW2 (UniProt Q9Y6E2),-0.018,0.106,0.054,-0.016,0.033,0.026,0.022,0.013,0.037,-0.021,0.04,-0.043,0,-0.016,-0.121,-0.163,-0.003,-0.011,-0.005,0.014
AGO1 (UniProt Q9UL18),0.031,-0.061,0.05,-0.091,0.032,0.005,0.01,-0.08,-0.008,0.046,0.02,0.05,0.019,-0.023,-0.001,-0.01,0.07,0.061,0.144,0.076
